# Test results as given in PubChem BioAssay (Tox21).
# Values joined by “and” are separate entries in the source; they are usually repeats but may differ in a detail not shown here. Equal entries are not always repeated. Records with an inconclusive call do not appear. Where a call stands in place of a potency, no number is given. More than one record can exist for a structure, and the calls need not agree. Active and inactive are the calls of the source. Calls come from the whole dose curve; as a rule, active = well fitted inhibition curve with a large enough effect in the repeat runs; inconclusive = weak or mixed curves; inactive = flat fitted curve, though single readings scatter.
# Molecular target: Voltage-gated inwardly rectifying potassium channel KCNH2 (Homo sapiens) (UniProt Q12809)
# Sequence (Q12809 whole entry, looked up): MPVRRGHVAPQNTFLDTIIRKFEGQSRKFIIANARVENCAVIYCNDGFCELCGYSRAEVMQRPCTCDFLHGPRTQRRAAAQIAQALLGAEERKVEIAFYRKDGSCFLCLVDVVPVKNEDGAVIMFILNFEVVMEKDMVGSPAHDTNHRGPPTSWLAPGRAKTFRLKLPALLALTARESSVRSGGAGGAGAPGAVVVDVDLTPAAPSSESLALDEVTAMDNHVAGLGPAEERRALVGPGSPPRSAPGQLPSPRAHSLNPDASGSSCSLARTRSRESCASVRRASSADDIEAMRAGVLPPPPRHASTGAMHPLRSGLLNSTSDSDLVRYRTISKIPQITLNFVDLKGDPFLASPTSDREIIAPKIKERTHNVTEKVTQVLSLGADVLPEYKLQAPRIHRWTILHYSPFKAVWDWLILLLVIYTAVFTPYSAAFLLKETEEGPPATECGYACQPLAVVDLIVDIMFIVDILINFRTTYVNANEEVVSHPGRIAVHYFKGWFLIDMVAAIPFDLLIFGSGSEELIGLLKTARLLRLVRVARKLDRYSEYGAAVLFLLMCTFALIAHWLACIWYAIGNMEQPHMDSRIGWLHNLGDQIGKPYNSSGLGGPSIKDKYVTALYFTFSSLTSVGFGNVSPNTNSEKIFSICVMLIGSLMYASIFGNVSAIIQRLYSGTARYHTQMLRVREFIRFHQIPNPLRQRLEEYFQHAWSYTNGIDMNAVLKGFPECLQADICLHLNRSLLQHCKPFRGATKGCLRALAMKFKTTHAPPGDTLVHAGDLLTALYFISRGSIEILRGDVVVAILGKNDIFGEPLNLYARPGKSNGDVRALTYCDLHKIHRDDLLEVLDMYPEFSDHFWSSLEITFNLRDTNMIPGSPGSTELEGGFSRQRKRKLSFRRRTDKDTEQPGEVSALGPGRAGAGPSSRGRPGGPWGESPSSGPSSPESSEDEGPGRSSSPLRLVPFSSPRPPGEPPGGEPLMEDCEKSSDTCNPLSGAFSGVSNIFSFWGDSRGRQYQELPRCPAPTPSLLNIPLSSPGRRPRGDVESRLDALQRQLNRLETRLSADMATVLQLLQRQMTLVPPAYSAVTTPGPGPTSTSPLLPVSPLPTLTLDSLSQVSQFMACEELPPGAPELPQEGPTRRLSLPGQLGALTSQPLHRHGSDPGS
# Test: Human Ether-a-go-go-Related Gene (hERG) channel small molecule antagonists: fluorescence cell-based qHTS assay (AID 1671200); note: nearly all actives have a fitted effect of over 50% in size
# Settings: hERG-U2OS cells, FluxOR thallium flux fluorescence; series mostly up to 76.8 µM
# Source text: National Center for Advancing Translational Sciences [NCATS]
# U.S. Environmental Protection Agency [EPA]
# National Institutes of Environmental Health Sciences [NIEHS]
# National Toxicology Program [NTP]
# U.S. Food and Drug Administration [FDA]
# Mutations in the hERG channel cause Long QT (LQT) syndrome. LQT syndrome is a cardiac disorder which can cause ventricle arrhythmia and sudden death. Additionally, compounds which block the hERG channel can cause acquired LQT syndrome. Several FDA approved drugs have been removed from the market due to their hERG blocking activity. A cell-based hERG channel inhibition assay can be used to screen chemical compounds that inhibit hERG channel. This assay measures hERG channel activity using thallium ions as surrogate ions to measure potassium into the cells.
# Tox21 Assay Protocol Summary:
# hERG-U2OS cells were resuspended in culture medium and dispensed into 1536-well, black wall/clear-bottom plates at 1000cells/well/3uL using a Multidrop Combi dispenser (Thermo Fisher, Waltham, MA). After plates were incubated at 37 C overnight, 3 uL of Loading Buffer provided by FluxOR II Potassium Ion Channel Assay kit (Thermo, Carlsbad, CA) was added to each well. The assay plates were then incubated at room temperature in the dark for 1h. […] After the assay plates were incubated at room temperature for 10 min, 1 uL of Stimulus Buffer provided by FluxOR II Potassium Ion Channel Assay kit was added into each well and fluorescence intensity (480nm excitation/540nm emission) was continuously measured for 2 min at 1 second intervals using a Functional Drug Screening System (FDSS) 7000EX kinetic plate reader (Hamamatsu, Japan).
# Potency is the fitted concentration of half-maximal effect.
row,Structure (SMILES),Potency
1,C=CC(=O)OCCCCCCCC(C)C,inactive
2,CS(=O)(=O)Nc1ccc([N+](=O)[O-])cc1Oc1ccccc1,inactive
3,CCCCC(CC)COC(=O)/C=C\C(=O)OCC(CC)CCCC (stereo not given),inactive
4,O=C1O[C@H](CO)[C@@H](O)[C@H](O)[C@H]1O,inactive
5,S=c1nc[nH]c2nc[nH]c12,inactive
6,Cc1ccc(C)c(C)c1,inactive
7,O=Nc1ccc(O)cc1,inactive
8,Oc1ccc2ccccc2c1N=Nc1ccccc1,inactive
9,CCOC(=O)[C@H](CCc1ccccc1)N[C@@H](C)C(=O)N1Cc2ccccc2C[C@H]1C(=O)O,inactive
10,CCCCCCOC(C)=O,inactive
11,NS(=O)(=O)c1cc2c(cc1Cl)NC=NS2(=O)=O,inactive
12,CCCCCCCCC,inactive
13,OCC#CCO,inactive
14,CC1(C)CC(N=C=O)CC(C)(CN=C=O)C1 (stereo not given),inactive
15,c1ccc2ccccc2c1,inactive
16,CCCCCCCCCC(=O)O,inactive
17,CNC[C@H](O)[C@@H](O)[C@H](O)[C@H](O)CO,inactive
18,O=C1CCCCC1,inactive
19,CC1=CC[C@H]2C[C@@H]1C2(C)C,inactive
20,CCC(=O)O,inactive

row,Structure (SMILES),Potency
1,CC1Cc2ccccc2N1NC(=O)c1ccc(Cl)c(S(N)(=O)=O)c1 (stereo not given),inactive
2,O=C(O)c1cc(-c2ccccc2)nc2ccccc12,inactive
3,Oc1ccc(OCc2ccccc2)cc1,inactive
4,COC(=O)Nc1nc2ccc(Sc3ccccc3)cc2[nH]1,inactive
5,CC1COc2ccccc2N1C(=O)C(Cl)Cl (stereo not given),inactive
6,CC(C)(C)C(=O)C1C(=O)c2ccccc2C1=O,inactive
7,CN(CCOc1ccc(CC2SC(=O)NC2=O)cc1)c1ccccn1 (stereo not given),inactive
8,C=C(C)C(=O)OCCCCCCCCCCCC,inactive
9,O=S(=O)(O)CCS,inactive
10,NCc1cccc(CN)c1,inactive
11,O=C(Oc1ccccc1)c1ccc(O)cc1,inactive
12,CCCCCCCCCCCCN,inactive and 12.3 µM (active)
13,CCc1ccccc1O,inactive
14,Cc1cc(O)cc(C)c1Cl,inactive
15,CN(C)c1ccc(C(=N)c2ccc(N(C)C)cc2)cc1,48.4 µM (active)
16,C=C(C)C(=O)OCCCCCC,inactive
17,CCOC(=O)C1OC1c1ccccc1 (stereo not given),inactive
18,O=C(c1cc(O)c(O)c(O)c1)c1ccc(O)c(O)c1O,inactive
19,COC(=O)c1ccc(C(=O)OC)cc1,inactive
20,CCCCC/C=C\C/C=C\CCCCCCCC(=O)OC,inactive
